Structures are written as SMILES. “And” between values parts separate entries of the source, which are not always exact repeats. Identical values can stand only once. Results filed as inconclusive are left out. A number with no mark means an inactive call. The source made the active and inactive calls. Calls come from the whole dose curve; as a rule, active = well fitted curve in the direction sought with a large enough effect in the repeat runs; inconclusive = weak or mixed curves; inactive = no such curve, though single readings can be large; an effect the other way counts as inactive or inconclusive.
% is set by controls: 0 for no effect and ±100 for the full control effect; potency is the fitted concentration of half-maximal effect.
Note: nearly all actives have a fitted effect of over 50% in size.

Chain of Voltage-gated inwardly rectifying potassium channel KCNH2 (Homo sapiens) (Q12809 whole entry, looked up): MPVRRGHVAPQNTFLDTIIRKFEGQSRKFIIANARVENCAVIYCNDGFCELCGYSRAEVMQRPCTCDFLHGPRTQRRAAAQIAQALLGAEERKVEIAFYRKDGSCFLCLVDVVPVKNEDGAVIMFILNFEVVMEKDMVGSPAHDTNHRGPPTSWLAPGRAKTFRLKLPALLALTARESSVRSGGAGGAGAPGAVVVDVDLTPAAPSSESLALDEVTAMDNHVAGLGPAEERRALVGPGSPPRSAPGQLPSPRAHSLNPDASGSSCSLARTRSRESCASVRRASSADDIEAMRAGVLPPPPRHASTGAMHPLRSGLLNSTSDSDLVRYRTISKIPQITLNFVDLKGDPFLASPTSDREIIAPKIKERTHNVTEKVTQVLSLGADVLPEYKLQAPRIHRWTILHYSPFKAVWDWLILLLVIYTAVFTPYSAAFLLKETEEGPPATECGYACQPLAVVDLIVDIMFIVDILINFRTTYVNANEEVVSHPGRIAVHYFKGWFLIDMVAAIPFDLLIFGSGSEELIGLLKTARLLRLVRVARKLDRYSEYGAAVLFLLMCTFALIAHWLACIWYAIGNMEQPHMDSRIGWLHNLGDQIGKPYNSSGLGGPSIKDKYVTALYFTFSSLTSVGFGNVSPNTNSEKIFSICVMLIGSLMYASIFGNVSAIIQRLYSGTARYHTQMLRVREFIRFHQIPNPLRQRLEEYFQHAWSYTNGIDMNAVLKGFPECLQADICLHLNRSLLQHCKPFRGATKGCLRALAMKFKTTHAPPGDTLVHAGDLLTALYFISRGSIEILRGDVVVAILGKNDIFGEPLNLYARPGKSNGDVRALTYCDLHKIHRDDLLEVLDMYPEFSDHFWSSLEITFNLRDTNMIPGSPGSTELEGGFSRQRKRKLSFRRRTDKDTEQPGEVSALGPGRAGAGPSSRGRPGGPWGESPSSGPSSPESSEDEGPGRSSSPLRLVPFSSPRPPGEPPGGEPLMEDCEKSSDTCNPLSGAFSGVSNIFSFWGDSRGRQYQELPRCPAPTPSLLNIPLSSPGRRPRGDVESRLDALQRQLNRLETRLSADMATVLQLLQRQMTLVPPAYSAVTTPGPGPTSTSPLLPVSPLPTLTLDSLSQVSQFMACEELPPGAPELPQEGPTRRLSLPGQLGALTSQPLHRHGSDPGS
Chain of Cytochrome P450 1A2 (Homo sapiens) (P05177 whole entry, looked up): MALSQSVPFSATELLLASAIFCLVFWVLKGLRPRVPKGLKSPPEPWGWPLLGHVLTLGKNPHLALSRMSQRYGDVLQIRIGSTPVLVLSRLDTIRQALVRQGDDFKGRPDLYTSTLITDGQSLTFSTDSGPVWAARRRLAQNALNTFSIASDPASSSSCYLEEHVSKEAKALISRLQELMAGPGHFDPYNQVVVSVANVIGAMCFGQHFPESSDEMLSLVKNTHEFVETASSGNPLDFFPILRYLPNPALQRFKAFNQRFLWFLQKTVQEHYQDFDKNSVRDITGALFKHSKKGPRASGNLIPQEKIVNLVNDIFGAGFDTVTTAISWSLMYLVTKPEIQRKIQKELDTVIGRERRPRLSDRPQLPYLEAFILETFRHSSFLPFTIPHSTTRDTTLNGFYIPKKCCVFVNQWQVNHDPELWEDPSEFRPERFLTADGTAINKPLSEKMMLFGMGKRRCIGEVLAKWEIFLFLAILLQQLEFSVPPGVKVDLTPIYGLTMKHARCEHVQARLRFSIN
Chain of Cytochrome P450 2C9 (Homo sapiens) (P11712 whole entry, looked up): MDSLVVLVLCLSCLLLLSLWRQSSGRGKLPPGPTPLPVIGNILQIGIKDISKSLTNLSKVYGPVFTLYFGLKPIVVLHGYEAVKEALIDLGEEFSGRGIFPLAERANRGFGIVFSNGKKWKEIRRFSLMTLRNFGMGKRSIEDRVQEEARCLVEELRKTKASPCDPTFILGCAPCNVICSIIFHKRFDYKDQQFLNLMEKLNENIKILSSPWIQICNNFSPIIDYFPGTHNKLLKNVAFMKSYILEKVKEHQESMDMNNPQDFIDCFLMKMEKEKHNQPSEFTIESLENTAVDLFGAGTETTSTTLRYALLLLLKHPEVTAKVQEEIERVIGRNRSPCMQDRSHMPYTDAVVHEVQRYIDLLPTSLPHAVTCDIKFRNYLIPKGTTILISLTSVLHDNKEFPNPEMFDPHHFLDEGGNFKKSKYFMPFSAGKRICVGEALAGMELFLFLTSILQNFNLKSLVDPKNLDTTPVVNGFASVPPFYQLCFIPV

The first test addresses Cytochrome P450 2C9 (Homo sapiens) (UniProt P11712). In words: Cytochrome P450 Family 2 Subfamily C Member 9 (CYP2C9) small molecule antagonists: luciferase reporter qHTS assay (AID 1671198). Particulars: P450-Glo CYP2C9 enzyme assay, luciferin luminescence; series mostly up to 115 µM; activity change, negative = inhibition: at the top concentration. The gist of the method:
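Enzyme-substrate mix preincubated with compound 10 min at room temperature; reaction started with NADPH regeneration solution, 1 h 37C. Luminescent luciferin product read after 20 min detection reagent.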
(In a reporter assay the amount or activity of a reporter protein is the signal.)
On to `CCOP(=S)(NC(C)C)Oc1ccccc1C(=O)OC(C)C` (stereo unspecified), for which the Potency is 1.42 µM (active).

On to `COc1nc(C)nc(NC(=O)NS(=O)(=O)c2ccccc2Cl)n1`, for which the “activity change, negative = inhibition” value is 0.351%.

For the compound `CO/N=C(\C(=O)OC)c1ccccc1CO/N=C(\C)c1cccc(C(F)(F)F)c1`, the Potency was 8.94 µM (active).

As for `CNC(=O)Oc1cc(C)cc(C(C)C)c1`, the “activity change, negative = inhibition” value is -5.03%.

Take `CC(C)=CC1C(C(=O)OC(C#N)c2cccc(Oc3ccccc3)c2)C1(C)C` (stereo unspecified): the Potency is 10 µM (active).

With `Cc1cnc2c(C(=O)O)c(Cl)ccc2c1`, the “activity change, negative = inhibition” value was -17.9%.

As to `[O]=[Cr][O][Cr]=[O]`, the “activity change, negative = inhibition” value was -5.64%.

With `CCNS(=O)(=O)C(F)(F)C(F)(F)C(F)(F)C(F)(F)C(F)(F)C(F)(F)C(F)(F)C(F)(F)F`, the Potency is 1.52 µM (active).

Consider `CN/C(=N\[N+](=O)[O-])NCc1cnc(Cl)s1`, for which the “activity change, negative = inhibition” value is -5.52%.

Regarding `CCc1cccc(C)c1N(C(=O)CCl)[C@@H](C)COC`, the Potency was 17.8 µM (active).

In the case of `Oc1ccc(Cl)c(Cl)c1`, the “activity change, negative = inhibition” value is 15%.

For `CC(C)c1c(CN(C)C(C)Cc2ccccc2)n(C)n(-c2ccccc2)c1=O` (stereo unspecified), the Potency was 4.36 µM (active).

Consider `CN1C2CCC(C)(C)C1CC(OC(=O)C(O)(c1cccs1)c1cccs1)C2` (stereo unspecified), for which the “activity change, negative = inhibition” value is -1.12% [at 53 µM].

Consider `CCC(C)Br` (stereo unspecified), for which the “activity change, negative = inhibition” value is 5.42%.

On to `COc1cnc(OC)n2nc(NS(=O)(=O)c3c(OCC(F)F)cccc3C(F)(F)F)nc12`, for which the Potency is 35.6 µM (active).

As to `CNC(=O)CSP(=O)(OC)OC`, the “activity change, negative = inhibition” value was -18.8%.

Consider `CC(=O)C(Cl)C(=O)N(C)C` (stereo unspecified), for which the “activity change, negative = inhibition” value is -10.5%.

For the compound `O=c1[nH]c(Cl)c(Cl)cc1Cl`, the Potency was 39.9 µM (active).

For `CCC(C)Nc1c([N+](=O)[O-])cc(C(C)(C)C)cc1[N+](=O)[O-]` (stereo unspecified), the Potency is 35.6 µM (active).

For the compound `C=CC(=O)[O][Sn]([CH2]CCC)([CH2]CCC)[CH2]CCC`, the Potency was 12.6 µM (active).

With `CCN(CC)Cc1nccn1-c1ccc([N+](=O)[O-])cc1C(=O)c1ccccc1Cl`, the “activity change, negative = inhibition” value was -18.8% [at 53 µM].

For the compound `O=[N+]([O-])c1cc(C(F)(F)F)c(Cl)c([N+](=O)[O-])c1Nc1ncc(C(F)(F)F)cc1Cl`, the Potency was 0.564 µM (active).

Regarding `CCCCC(CC)COC(=O)c1ccccc1C(=O)OCC(CC)CCCC` (stereo unspecified), the Potency is 9.47 µM (active).

Consider `CC1CN1` (stereo unspecified), for which the “activity change, negative = inhibition” value is -17.3%.

Regarding `CN1C(=O)[C@@H](NC(=O)c2cc3ccccc3[nH]2)N=C(c2ccccc2)c2ccccc21`, the Potency was 4.9 µM (active).

For `OCC(Br)CBr` (stereo unspecified), the “activity change, negative = inhibition” value was -9.22%.

Consider `CCCN`, for which the “activity change, negative = inhibition” value is -17.5%.

As for `Clc1cc(Cl)c(-c2cc(Cl)c(Cl)cc2Cl)cc1Cl`, the “activity change, negative = inhibition” value is -18.3% [at 53 µM].

Regarding `c1csc(-c2ccc(-c3cccs3)s2)c1`, the Potency was 10 µM (active).

Regarding `C=CCBr`, the “activity change, negative = inhibition” value was -4.25%.

Take `c1ccc(N=NNc2ccccc2)cc1`: the Potency was 26 µM (active) and 31.7 µM (active).

For `BrCCCBr`, the “activity change, negative = inhibition” value was -4%.

In the case of `CCC1COC(Cn2cncn2)(c2ccc(Cl)cc2Cl)O1` (stereo unspecified), the Potency was 6.33 µM (active).

A further test addresses Cytochrome P450 1A2 (Homo sapiens) (UniProt P05177). In words: Cytochrome P450 Family 1 Subfamily A Member 2 (CYP1A2) small molecule antagonists: luciferase reporter qHTS assay (AID 1671199). The settings on record: P450-Glo CYP1A2 enzyme, luciferin luminescence, 1 h; series mostly up to 115 µM; activity change, negative = inhibition: at the top concentration. The gist of the method: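 Steps: enzyme-substrate mix dispensed; test compounds and furafylline control pinned in; 10 min room temperature; NADPH regeneration solution added, 1 h; reaction stopped with luciferin detection reagent; luminescence read after 20 min.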
`CCOP(=S)(NC(C)C)Oc1ccccc1C(=O)OC(C)C` (stereo unspecified): the Potency is 8.94 µM (active).

As for `CO/N=C(\C(=O)OC)c1ccccc1CO/N=C(\C)c1cccc(C(F)(F)F)c1`, the Potency was 17.8 µM (active).

`CNC(=O)Oc1cc(C)cc(C(C)C)c1`: the Potency is 20 µM (active).

As for `CCNS(=O)(=O)C(F)(F)C(F)(F)C(F)(F)C(F)(F)C(F)(F)C(F)(F)C(F)(F)C(F)(F)F`, the “activity change, negative = inhibition” value is -15.5%.

`ClC1(Cl)C2(Cl)C3(Cl)C4(Cl)C(Cl)(Cl)C5(Cl)C3(Cl)C1(Cl)C5(Cl)C24Cl` (stereo unspecified): the “activity change, negative = inhibition” value was -11.8%.

Turning to `CN/C(=N\[N+](=O)[O-])NCc1cnc(Cl)s1`, the “activity change, negative = inhibition” value was -12.2%.

Consider `Oc1cc(Cl)c(Cl)c(Cl)c1Cl`, for which the Potency is 27.6 µM (active).

`Oc1ccc(Cl)c(Cl)c1`: the Potency is 39.3 µM (active).

With `CN1C2CCC(C)(C)C1CC(OC(=O)C(O)(c1cccs1)c1cccs1)C2` (stereo unspecified), the “activity change, negative = inhibition” value is 4.74% [at 53 µM].

Take `CCC(C)Br` (stereo unspecified): the “activity change, negative = inhibition” value is -5.31%.

With `CC(=O)C(Cl)C(=O)N(C)C` (stereo unspecified), the “activity change, negative = inhibition” value is -15.1%.

Regarding `CCC(C)Nc1c([N+](=O)[O-])cc(C(C)(C)C)cc1[N+](=O)[O-]` (stereo unspecified), the Potency is 31.7 µM (active).

In the case of `CCN(CC)CCN1C(=O)CN=C(c2ccccc2F)c2cc(Cl)ccc21`, the “activity change, negative = inhibition” value was -5.81% [at 53 µM].

As to `N#CCCl`, the Potency was 33.1 µM (active).

On to `O=[N+]([O-])c1cc(C(F)(F)F)c(Cl)c([N+](=O)[O-])c1Nc1ncc(C(F)(F)F)cc1Cl`, for which the Potency was 35.6 µM (active).

As for `CCCCC(CC)COC(=O)c1ccccc1C(=O)OCC(CC)CCCC` (stereo unspecified), the Potency is 33.6 µM (active).

`CN1C(=O)[C@@H](NC(=O)c2cc3ccccc3[nH]2)N=C(c2ccccc2)c2ccccc21`: the “activity change, negative = inhibition” value is -6.79% [at 53 µM].

With `c1csc(-c2ccc(-c3cccs3)s2)c1`, the Potency is 1.12 µM (active).

Regarding `c1ccc(N=NNc2ccccc2)cc1`, the Potency is 13.1 µM (active) and 15.9 µM (active).

As to `CCC1COC(Cn2cncn2)(c2ccc(Cl)cc2Cl)O1` (stereo unspecified), the Potency is 28.3 µM (active).

The next test has as its target Voltage-gated inwardly rectifying potassium channel KCNH2 (Homo sapiens) (UniProt Q12809). Put plainly: Human Ether-a-go-go-Related Gene (hERG) channel small molecule antagonists: fluorescence cell-based qHTS assay (AID 1671200).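 For activity change, negative = inhibition: hERG-expressing U2OS cells given a thallium stimulus after FluxOR II dye loading.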 Particulars: hERG-U2OS cells, FluxOR thallium flux fluorescence; series mostly up to 76.8 µM; activity change, negative = inhibition: at the top concentration. The gist of the method: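 Cell line hERG-U2OS; dye FluxOR II, 1 h RT dark; Tl+ stimulus; ex 480/em 540 nm, read each second for 2 min.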
In general terms: Block of hERG is tested as a sign of cardiac risk.
Take `CCOP(=S)(NC(C)C)Oc1ccccc1C(=O)OC(C)C` (stereo unspecified): the “activity change, negative = inhibition” value was 0.0727%.

In the case of `COc1nc(C)nc(NC(=O)NS(=O)(=O)c2ccccc2Cl)n1`, the “activity change, negative = inhibition” value was -0.785%.

As to `CO/N=C(\C(=O)OC)c1ccccc1CO/N=C(\C)c1cccc(C(F)(F)F)c1`, the “activity change, negative = inhibition” value was -5.79%.

Take `CNC(=O)Oc1cc(C)cc(C(C)C)c1`: the “activity change, negative = inhibition” value was 5.62%.

Regarding `CC(C)=CC1C(C(=O)OC(C#N)c2cccc(Oc3ccccc3)c2)C1(C)C` (stereo unspecified), the “activity change, negative = inhibition” value was -7.79%.

Consider `Cc1cnc2c(C(=O)O)c(Cl)ccc2c1`, for which the “activity change, negative = inhibition” value is 1.46%.

`[O]=[Cr][O][Cr]=[O]`: the “activity change, negative = inhibition” value is 3.93%.

Turning to `COC(=O)c1ccccc1S(=O)(=O)NC(=O)Nc1nc(C)nc(OC)n1`, the “activity change, negative = inhibition” value is 0.83%.

With `CCNS(=O)(=O)C(F)(F)C(F)(F)C(F)(F)C(F)(F)C(F)(F)C(F)(F)C(F)(F)C(F)(F)F`, the “activity change, negative = inhibition” value is 17%.

With `ClC1(Cl)C2(Cl)C3(Cl)C4(Cl)C(Cl)(Cl)C5(Cl)C3(Cl)C1(Cl)C5(Cl)C24Cl` (stereo unspecified), the “activity change, negative = inhibition” value is -2.46%.

Take `CN/C(=N\[N+](=O)[O-])NCc1cnc(Cl)s1`: the “activity change, negative = inhibition” value is -0.832%.

Consider `Oc1cc(Cl)c(Cl)c(Cl)c1Cl`, for which the “activity change, negative = inhibition” value is -13%.

As for `CCc1cccc(C)c1N(C(=O)CCl)[C@@H](C)COC`, the “activity change, negative = inhibition” value is -1.62%.

Consider `Oc1ccc(Cl)c(Cl)c1`, for which the “activity change, negative = inhibition” value is 0.301%.

As to `CC(C)c1c(CN(C)C(C)Cc2ccccc2)n(C)n(-c2ccccc2)c1=O` (stereo unspecified), the “activity change, negative = inhibition” value was -23.9% [at 35.3 µM].

As to `CCC(C)Br` (stereo unspecified), the “activity change, negative = inhibition” value is -4.26%.

In the case of `COc1cnc(OC)n2nc(NS(=O)(=O)c3c(OCC(F)F)cccc3C(F)(F)F)nc12`, the “activity change, negative = inhibition” value is 1.04%.

Consider `CNC(=O)CSP(=O)(OC)OC`, for which the “activity change, negative = inhibition” value was -0.912%.

For the compound `CC(=O)C(Cl)C(=O)N(C)C` (stereo unspecified), the “activity change, negative = inhibition” value was 6.82%.

In the case of `O=c1[nH]c(Cl)c(Cl)cc1Cl`, the “activity change, negative = inhibition” value was -5.98%.

In the case of `CCN(CC)CCN1C(=O)CN=C(c2ccccc2F)c2cc(Cl)ccc21`, the Potency is 3.79 µM (active).

With `C=CC(=O)[O][Sn]([CH2]CCC)([CH2]CCC)[CH2]CCC`, the Potency was 6.16 µM (active).

For `CCN(CC)Cc1nccn1-c1ccc([N+](=O)[O-])cc1C(=O)c1ccccc1Cl`, the Potency is 5.35 µM (active).

Take `CCCCC(CC)COC(=O)c1ccccc1C(=O)OCC(CC)CCCC` (stereo unspecified): the “activity change, negative = inhibition” value is -2.63%.

Turning to `CC1CN1` (stereo unspecified), the “activity change, negative = inhibition” value is 1.88%.

With `OCC(Br)CBr` (stereo unspecified), the “activity change, negative = inhibition” value is 0.218%.

On to `CCCN`, for which the “activity change, negative = inhibition” value was 0.124%.

`Clc1cc(Cl)c(-c2cc(Cl)c(Cl)cc2Cl)cc1Cl`: the “activity change, negative = inhibition” value was -5.93% [at 35.3 µM].

On to `c1csc(-c2ccc(-c3cccs3)s2)c1`, for which the “activity change, negative = inhibition” value was -6.74%.

Regarding `C=CCBr`, the “activity change, negative = inhibition” value was -2.47%.

Take `BrCCCBr`: the “activity change, negative = inhibition” value was 1.71%.

Consider `CCC1COC(Cn2cncn2)(c2ccc(Cl)cc2Cl)O1` (stereo unspecified), for which the “activity change, negative = inhibition” value is 0.493%.

In the case of `CSSC`, the “activity change, negative = inhibition” value was -3.46%.

The values are drawn from PubChem BioAssay (Tox21).
